RE007 growth inh – qHTS Assay for Inhibitors of the HIV-1 protein Vpr | S. pombe RE007 Vpr strain, BacTiter-Glo ATP luminescence, 24 h | Potency, µM (doses to about 92.2 µM), for inactives: at the highest dose activity change, negative = less growth, actives largely listed as inhibitors | 360,000 compounds, 0.21% hits | AID 651644, 2012; active means well fitted falling curve with a large enough effect; inconclusive means small, poorly fitted or top-dose-only effect; inactive means no such curve, though single readings can be large or run the other way; further: potency means the concentration at half of the fitted maximal effect; on the % scale 0 is the no-effect control and ±100 the full control effect; nearly all actives have a fitted effect of over 50% in size
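Fission yeast strain RE007, carrying one chromosomally integrated HIV-1 vpr copy, was seeded at OD 0.01 in PMG+AL medium with 23 nL pinned compound. After 24 h at 30 °C and 99% humidity, viability was read by BacTiter-Glo luminescence.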
Pf growth 48h – Primary qHTS for delayed death inhibitors of the malarial parasite plastid, 48 hour incubation. P. falciparum luciferase growth in erythrocytes, 48 h. Potency, µM (titrated, usually from 28.7 µM), for inactives: at the highest dose activity change, negative = inhibition, most hits filed as inhibitors. 310,000 compounds, 5.9% hits; active means well fitted inhibition curve with a large enough effect; inconclusive means small, poorly fitted or top-dose-only effect, or another doubt; inactive means no such curve, though single readings can be large or run the other way; further: potency means the concentration at half of the fitted maximal effect; on the % scale 0 is the no-effect control and ±100 the full control effect
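Here the parasites carry a stable luciferase gene and grow inside erythrocytes in Albumax-based RPMI medium with compound for one erythrocytic cycle. Activity is scored as loss of luminescent signal.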
Pf growth 96h – Primary qHTS for delayed death inhibitors of the malarial parasite plastid, 96 hour incubation; P. falciparum luciferase reporter growth, 96 h; Potency, µM (titrated, usually from 28.7 µM), without a hit: at the highest dose activity change, negative = inhibition, most hits filed as inhibitors; 320,000 compounds, 6.9% hits; active means well fitted inhibition curve with a large enough effect; inconclusive means small, poorly fitted or top-dose-only effect, or another doubt; inactive means no such curve, though single readings can be large or run the other way; further: potency means the concentration at half of the fitted maximal effect; on the % scale 0 is the no-effect control and ±100 the full control effect
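Plates of compound plus infected erythrocytes (2% hematocrit, 0.05% parasitemia final) incubate 96 hours, 37 C, 5% CO2. Detection reagent added; reduced luminescence from the parasites' luciferase reporter flags inhibition.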
NS1 function inh – qHTS Assay for Inhibitors of Influenza NS1 Protein Function | Potency, µM (top dose mostly 46.1 µM), without a hit: at the top dose activity, positive = more growth | 270,000 compounds, 0.4% hits | AID 2326, 2010; further: potency means the concentration at half of the fitted maximal effect; actives are rising curves; nearly all actives have a fitted effect of over 50% in size
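Recovery from NS1-induced slow growth read by OD600 in budding yeast switched to galactose assay medium (pH 6.0, -URA) at 1:100 dilution. Compound 23 nl per well; the matching strain lacking NS1 serves as control.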
SARS PLP yeast – qHTS of Yeast-based Assay for SARS-CoV PLP; S. cerevisiae expressing SARS-CoV PLpro, growth rescue; 330,000 compounds, 0.19% hits; AID 485353, 2010; Potency, µM (series often up to 32.9 µM), for inactives: at the highest dose activity, positive = growth rescue, actives largely listed as activators; further: potency means the concentration at half of the fitted maximal effect; 0% is about no effect; nearly all actives have a fitted effect of over 55% in size
NS1 inh valid – Assay for Inhibitors of Influenza NS1 Protein Function: Hit Validation | shares compounds with NS1 function inh | influenza NS1 function cell assay, 15-point titration | activity change, negative = inhibition, % at 32.9 µM | 1,400 tested, under 10 active | AID 492980, 2010; further: 0% is about no effect
PR8 titer – Assay for Inhibitors of Influenza NS1 Protein Function: Influenza virus replication assay in MDCK cells infected with virus A/PR/8/34; shares compounds with NS1 function inh; MDCK infected influenza A/PR/8/34, virus titer TCID50; hits give low values; virus titer (log TCID50), log10 TCID50 at 5 µM; 95 compounds, 30% hits; call rule not given here
An asterisk follows results filed as active; ? = inconclusive; / = no result shown. The list is not random: actives were taken first. Their share in the collection is about 9.5%. Unless noted, the call rests on the fitted dose curve.

SMILES	RE007 growth inh	Pf growth 48h	Pf growth 96h	NS1 function inh	SARS PLP yeast	NS1 inh valid	others
O=C1NN(c2ccc(Br)cc2)C(=O)/C1=C\c1ccc(O)cc1O	37.3%	1.5%	-50.2%	3.98µM*	-5.1%	-14.0
Cc1ccc([C@@H]2CC=C(C(=O)O)[C@H](c3cccc(Cl)c3)N2S(=O)(=O)c2ccccc2C)cc1	-19.1%	/	/	/	-1.7%	/
CN(CC(=O)Nc1cccc(F)c1)C(=O)Cn1cnc2c1c(=O)n(C)c(=O)n2C	10.8%	?	31.3%	/	1.5%	/
Cc1ccc(C2N(c3ccc(F)cc3)C(=O)C3CCCN32)cc1 (stereo not drawn)	4.2%	/	-5.1%	1.78µM*	2.8%	-8.9
O=C(CSc1nnc(-c2ccccc2)n1C1CCCCC1)Nc1ccc(S(=O)(=O)Nc2ccccn2)cc1	2.3%	1.7%	44.7%	?	-0.2%	-8.9
COc1ccc(S(=O)(=O)N2CCOCC2)cc1NC(=O)c1cc(=O)[nH]c2ccccc12	6.7%	-29.4%	?	/	-1.7%	/
CC(=O)N(c1cccc(Cl)c1)c1nc(C)cc(C)c1C#N	10.9%	9.2%	10.5%	2.6%	-1.2%	/
Cc1ccc(NC(=S)NNc2ccc([N+](=O)[O-])cc2S(=O)(=O)Nc2ccccc2C(=O)O)cc1C	/	4.4%	-19.1%	12.6µM*	0.9%	32.0
COc1cc(/C=N/n2c(-c3n[nH]c4c3CCC4)n[nH]c2=S)ccc1O	8.4%	7.1%	4.3%	5.62µM*	2.5%	?
COc1ccc(CN2CCNC(=O)C2CC(=O)NCc2csc(C)n2)c(F)c1 (stereo not drawn)	7.0%	12.1%	0.0%	7.7%	-1.3%	/
COCCn1c(C)cc(/C=C2/NC(=O)N(c3ccc(Cl)cc3)C2=O)c1C	5.6%	?	?	?	18.8%	8.0
CC1CCc2c(sc(NC(=S)NC(=O)c3ccccc3)c2C#N)C1 (stereo not drawn)	-7.7%	16.7%	51.3%	7.94µM*	1.6%	5.6
O=C1c2ccccc2NC(c2ccc(-c3ccc(F)cc3)o2)N1O (stereo not drawn)	/	105.0%	62.2%	/	7.9%	/
CCOC(=O)C1=C(C)NC(=O)CC1c1cc2c(cc1Br)OCO2 (stereo not drawn)	-12.7%	-22.1%	67.9%	?	10.6%	/
CCOc1ccc(C2=NNC(c3cccnc3)=Nc3ccc(OC)cc32)cc1	11.5%	?	?	5.9%	-1.3%	/
Cc1cccc(OCc2nnc(SCC(=O)N3c4ccccc4CCc4ccccc43)o2)c1	0.8%	10.4µM*	?	12.6µM*	0.3%	-20.4	PR8 titer=8.5
Cc1nc2ccc(S(=O)(=O)Nc3cccc(-c4nc5cccnc5s4)c3)cc2s1	-4.9%	19.5%	-18.9%	11.2µM*	-27.5%	-34.4
COc1ccccc1NC(=O)CSc1ccc(-c2ccc(-n3cccn3)cc2)nn1	-4.9%	?	?	/	-2.5%	/
COc1cc(/C=C/C(=O)Nc2nnc(CC(C)C)s2)cc(OC)c1OC	10.6%	-3.0%	?	?	7.3%	-3.6
Cc1cc(C)c2nc(N3CCN(C)CC3)c(C#N)cc2c1	2.1%	0.6%	?	6.31µM*	-3.8%	-23.6
O=C(Nc1ccc([N+](=O)[O-])cc1)N1CCCCCC1	-11.6%	-13.4%	?	5.4%	/	/
Cc1ccc(S(=O)(=O)N(C)C)cc1-n1c(SCC(=O)Nc2ccc(F)cc2)nc2ccccc2c1=O	1.0%	9.28µM*	9.28µM*	12.6µM*	1.9%	16.9
Cc1ccc(-c2ccc(CCC(=O)O)n2CC(=O)O)cc1	-8.4%	-4.6%	-2.2%	11.2µM*	6.3%	10.6
CC1=C(C(=O)N(C(C)C)C(C)C)CC(CC(=O)NCc2cccs2)C(=O)N1CCC1=CCCCC1 (stereo not drawn)	9.0%	/	/	/	/	/
CCn1c(CNC(=O)C2CCCCC2)cc2ccccc21	19.8%	5.9%	9.28µM*	?	-5.1%	-6.7
SMILES	RE007 growth inh	Pf growth 48h	Pf growth 96h	NS1 function inh	SARS PLP yeast	NS1 inh valid	others
c1ccc(C(c2nnnn2Cc2ccco2)N2CCN(C3CCCC3)CC2)cc1 (stereo not drawn)	-4.3%	-3.5%	?	0.7%	3.3%	/
CCN(CC)CCNC(C(=O)Nc1cc(C(F)(F)F)ccc1Cl)c1ccccc1 (stereo not drawn)	-25.1%	-27.6%	?	5.9%	-3.2%	/
COc1ccc(F)cc1S(=O)(=O)NCC1CCCO1 (stereo not drawn)	0.9%	-11.3%	?	1.0%	-0.9%	/
CCOC(=O)C1(C)CCCN(C(=O)c2cccs2)C1 (stereo not drawn)	-11.7%	/	/	/	/	/
COc1ccc(C(=O)Oc2cc(/C=N/NC(N)=S)ccc2OC)cc1	-4.8%	3.6%	39.6%	8.91µM*	?	-38.7
N#Cc1ncc(Cl)c2ccccc12	11.3%	?	-11.4%	10.2%	-0.1%	/
COCCNC(=O)C(c1ccc(C)o1)N(Cc1ccc(OC)cc1)C(=O)Cn1nnc2ccccc21 (stereo not drawn)	-1.3%	/	?	-4.9%	4.8%	/
CCCOc1ccc(C(=O)N2CCN(c3ccc(N)cc3Cl)CC2)cc1	8.4%	?	/	11.2µM*	-3.6%	-23.4
O=C(/C=C/c1ccco1)NC(=S)Nc1cccc([N+](=O)[O-])c1	-17.2%	11.7%	78.7%	22.4µM*	6.7%	-0.1
Cc1ccc(-n2nc(C)c3c2OC(N)=C(C#N)C3c2ccoc2)cc1 (stereo not drawn)	-8.9%	/	/	2.51µM*	4.9%	7.4
COC(=O)c1ccc(-n2c(C)cc(-c3csc(NC(=O)c4ccc(S(=O)(=O)N(C)C)cc4)n3)c2C)cc1	0.8%	?	?	25.4%	-30.6%	/
Cc1ccccc1C(=O)Nc1c(C(=O)N(CCN(C)C)Cc2ccco2)oc2ccccc12	-11.9%	?	42.8%	8.4%	4.1%	/
COc1ccc([C@H]2CC(=O)C=C(c3c(OC)cccc3OC)C2)cc1	6.2%	?	-17.0%	/	0.9%	/
O=C(CNCCc1ccc(F)cc1)Nc1cc(F)ccc1F	8.6%	/	9.2%	-0.1%	0.1%	/

Compound activity: PubChem, National Center for Advancing Translational Sciences (NCATS)
